# Source: PubChem BioAssay
# Compounds with a hit are over-represented: about 3% of the library has one in this group of screens.
# PfHsp90 set2 = growth inhibition of PfHsp90-expressing yeast, primary screen, antimalarial PfHsp90 inhibitor project, S. cerevisiae, BacTiter-Glo luminescence, single point, set 2; AID 504621, 2011; 310,000 tested, 0.32% active; inhibition, % at 9.4 µM; BacTiter-Glo ATP, 48 h; yeast lacking PDR1 and PDR3 efflux regulators;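 active = every replicate shows inhibition above about 80%, whatever the replicate mean, limit read from the data; inconclusive = mean inhibition reaches the set limit but some replicate falls short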
# Wnt bcat act = Wnt/beta-catenin pathway activators, primary screen, cell-based, plate reader, single point; Wnt/beta-catenin reporter cell assay, activator; activation, % at 9.35 µM; 300,000 tested, 1.2% active; in the data active = activation above about 30%, passing the limit was not always enough; inconclusive = no clear call, values can overlap the other calls
# MITF act = activators of MITF-driven TRPM1 promoter reporter, primary screen, cell-based, SK-MEL-5, luciferase, single point. SK-MEL-5 TRPM1-promoter luciferase, 24 h; % of positive control, neutral wells = 0. activation, % at 12.5 µM. 300,000 tested, 0.75% active. AID 588334, 2011;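 active = mean activation of at least 80% with every replicate also reaching 80%; inconclusive = mean reaches 80% but some replicate falls short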
# Vif imaging = HIV Vif self-association inhibitors, primary screen, imaging, HEK293T, single point; HEK293T cells, Vif self-association by quenched fluorescence, 24 h; inhibition, % at 7.49 µM; 340,000 tested, 0.35% active; AID 602346, 2012; in the data active = inhibition above about 50%, passing the limit was not always enough; inconclusive = no clear call, values can overlap the other calls; inactive = below about 31%
# esBAF inh = Bmi1 luciferase reporter increase in mESCs, primary screen, esBAF inhibitor project, mouse ES cells, Bmi1 luciferase knock-in, single point | 24 h; 100% = twice the neutral-well signal | reporter increase, % at 12.5 µM | 350,000 tested, 2% active; in the data active = activation above about 40%; inconclusive = no clear call, values can overlap the other calls;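 also: a rise in the Bmi1 reporter signal indicates esBAF inhibition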
# Glyco luc inh = increase of ERlucT glycosylation luciferase signal, primary screen, N-linked glycosylation inhibitor project, D54 ERlucT cells, luminescence, set 2. reporter increase, % at 12.5 µM. D54 ERlucT glycosylation luciferase reporter, 24 h; percent of 100 nM tunicamycin response. 360,000 tested, 0.23% active. AID 588692, 2011;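 active = mean luciferase reporter signal, scaled so untreated is 0 and the glycosylation-blocking control 100, at or above a set limit in every replicate; inconclusive = mean reaches the limit but not every replicate does; inactive = mean below the limit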;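 also: luciferase carries N-glycosylation sites so blocking glycosylation raises the light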
# A number is an active result; 0 = inactive; ? = inconclusive; - = not tested or not shown.
SMILES,PfHsp90 set2,Wnt bcat act,MITF act,Vif imaging,esBAF inh,Glyco luc inh
O=C(COC(=O)c1cccs1)c1ccc2c(c1)OCCO2,0,0,0,-,0,0
Cc1ccc(C(=O)OCC(=O)c2c[nH]c3ccccc23)cc1,0,0,0,0,-,0
O=C(Cc1ccccc1F)Nc1ccc(SC(F)F)cc1,0,0,103,0,-,0
CC(C(=O)N1CCOCC1)N1C(=O)c2cccc3cccc(c23)C1=O (stereo not drawn),0,33,0,0,-,0
Cn1cc(CCNC(=O)c2ccc3nc(Cc4ccccc4F)oc3c2)cn1,0,33,125,0,75,0
CCCCC(C(=O)N/N=C/c1ccccn1)C(=O)N/N=C/c1ccccn1,0,0,0,0,0,0
Clc1ccc(OCc2nnc(-c3ccccc3Br)o2)c(Cl)c1,0,0,105.9,0,78.8,0
COC(=O)c1c(-c2ccc(SC)cc2)sc2ccccc12,0,0,0,0,69.6,0
COC(=O)[C@H]1C[C@@H]1[C@H](NS(=O)(=O)c1ccc2ccccc2c1)c1ccccc1,0,0,0,0,0,0
COC(=O)c1sc2nc3c(cc2c1N)CCCC3,0,57.7,0,0,-,0
CCOc1ccc(CCNC(=O)c2ccc3ccccc3n2)cc1OCC,0,0,0,0,57,0
CC(=O)c1sc(NC(=O)c2ccco2)nc1-c1ccccc1,0,-,0,0,62,0
Cc1csc(NC(=O)c2ccc(N3CCCC3=O)cc2)n1,0,34.6,0,0,-,0
O=C(COc1ccccc1Cl)Nc1ccccc1C(=O)N1CCCCC1,0,0,0,0,61,0
Fc1ccccc1COc1ccc(-c2nnn(Cc3ccccc3F)n2)cc1,0,0,0,0,0,0
O=C(C[C@H]1CC[C@@H]2[C@H](COC[C@@H](O)CN2S(=O)(=O)c2ccc(F)cc2)O1)NCC1CCCCC1,-,-,-,-,0,-
CN/N=C(\Cc1nc2ccccc2[nH]1)c1ccc([N+](=O)[O-])cc1,0,0,0,0,-,0
O=C(Cc1cccs1)Nc1nc(-c2ccc(F)cc2F)cs1,0,-,0,0,0,0
CN(CC(=O)Nc1ccc(S(=O)(=O)N2CCCC2)cc1)CC(=O)Nc1ccc(F)c(F)c1F,0,0,0,0,-,0
CCOC(=O)C1=C(CP(=O)(c2ccccc2)c2ccccc2)NC(=O)NC1c1ccc(OC)cc1 (stereo not drawn),0,84,0,0,-,0
Cc1ccccc1-c1cc2nc(Oc3cccc(F)c3)n(C)c(=O)c2s1,-,-,-,0,0,0
Clc1cccc(-c2ccc3ncnc(NCc4cccs4)c3c2)c1,0,35,0,0,0,0
O=C(C[C@H]1C=C[C@H](NS(=O)(=O)c2ccc(F)cc2)[C@H](CO)O1)N1CCN(c2ccccc2)CC1,-,-,-,-,0,-
Cc1ccc(C(=O)OCC(=O)NC2CCCC2)cc1C,0,0,0,0,0,0
O=C(COc1cc(F)ccc1[N+](=O)[O-])Nc1ccc2c(c1)OCO2,-,0,0,0,57,0
SMILES,PfHsp90 set2,Wnt bcat act,MITF act,Vif imaging,esBAF inh,Glyco luc inh
Cc1cc(OCc2cc(C(=O)N(C)CCc3cnn(C)c3)no2)cc(C)c1Cl,0,0,0,0,74.1,0
CCC1(C)Nc2ccccc2C(=O)N1O (stereo not drawn),0,-,0,0,0,0
COc1cccc(N=c2oc3ccc(OC)cc3cc2-c2nc3ccccc3[nH]2)c1,0,0,0,0,0,0
Clc1ccc(-c2nc3cnccn3c2Nc2ccc3c(c2)OCO3)cc1,0,0,-,0,0,0
Cc1cccc(C(=O)NCc2nnc(SCC(=O)NC(C)c3ccccc3)n2C)c1 (stereo not drawn),0,0,0,0,-,0
O=C(CCCOc1ccc(Cl)cc1)N1CCCCC1,0,0,0,0,0,0
CSc1ncc(C(=O)Nc2ccc(Cl)cc2)c(C)n1,0,0,0,0,0,0
O=C(CSc1nnc(-c2ccco2)n1-c1ccccc1)N1CCOCC1,-,-,0,0,0,0
CC(=O)NC(c1cc(Cl)c2cccnc2c1O)C1CC1 (stereo not drawn),0,0,0,0,0,0
O=C(N/N=C/c1ccccn1)c1cc(-c2ccc(Cl)cc2)nc2ccccc12,99,0,0,0,-,0
O=C(/C=C/c1ccc(O)cc1)c1ccc(O)cc1O,0,0,0,0,70.0,0
COc1ccc(OCc2cc(C(=O)N(C)CCC3CCOCC3)no2)c(Cl)c1,0,0,0,0,58.0,0
COc1cc(-c2cnc3c(NC=O)cc(-c4ccccc4)cn23)cc(OC)c1OC,-,0,-,74.2,0,0
Oc1ccc(/C=N/Nc2cccc(Cl)n2)c(O)c1,0,0,109,0,0,0
CCOC(=O)c1ccc(NC(=O)C2CC2)cc1,-,-,0,0,0,0
COc1ccc2cc(C3=CC(=O)CC(C)(C)C3=O)ccc2c1,-,0,-,0,124,0
N/C(=N\OC(=O)c1ccc2ccccc2c1)c1ccncc1,0,34,?,0,-,0
C[C@@H]1CN([C@H](C)CO)C(=O)c2cc(NC(=O)Nc3ccc4c(c3)OCO4)ccc2O[C@@H]1CN(C)S(=O)(=O)c1ccc(F)cc1,-,-,-,-,0,-
Cc1ccc2nc(NC(=O)c3ccc(Cl)s3)sc2c1,0,?,0,0,0,0
Cc1ccc2c(CN(C)Cc3cccc(F)c3)cc(=O)oc2c1C,0,0,0,0,50,0
O=C1c2ccccc2NC(c2cc(Cl)cc(Cl)c2O)N1CCc1ccccn1 (stereo not drawn),-,0,-,-,-,-
CCOC(=O)c1c(C)[nH]c(C(=O)COC(=O)/C=C/c2ccc(O)c(OC)c2)c1C,0,-,0,50.0,0,0
Fc1ccc(-c2nn3c(C4COc5ccccc5O4)nnc3s2)cc1 (stereo not drawn),0,-,-,0,42.2,0
Cc1ccc(C(=O)/C=C/c2ccc3c(c2)OCCO3)c(O)c1,0,0,0,0,-,0
CCOc1ccc(N2C(=O)/C(=C\c3ccccc3OC)S(=O)(=O)C2c2cccc([N+](=O)[O-])c2)cc1 (stereo not drawn),109.7,-,0,0,-,0
SMILES,PfHsp90 set2,Wnt bcat act,MITF act,Vif imaging,esBAF inh,Glyco luc inh
Cc1ncc(C(=O)O)c(C(=O)O)c1N,0,0,0,62,0,0
CCOC(=O)c1sc(-c2ccccc2)cc1N,0,53.8,-,0,67.1,0
COc1ccc(OC)c(NC(=O)c2ccccc2SC)c1,0,-,0,0,0,0
O=C(Nc1sc2c(c1C(=O)O)CCC2)c1ccc(F)cc1,0,0,0,0,63.4,0
CC1CCc2nc(/C(C#N)=C/c3cccnc3)sc2C1 (stereo not drawn),0,-,85.1,0,-,0
NS(=O)(=O)c1ccc(NC(=O)c2cccc3cc4ccccc4nc23)cc1,0,0,0,0,-,62
Cc1ccc(C(=O)Nc2ccc(-c3csc(C)n3)cc2)cc1,0,0,0,0,-,0
c1ccc(OCc2nc3ccccc3s2)cc1,-,-,-,0,0,0
